Shown is part of a subset that was picked to be rich in hits.
Tg IFNy HTS = blocks Toxoplasma gondii growth in the presence of IFN-gamma | Toxoplasma gondii growth in IFN-gamma-treated host cells; active compounds read low | AID 1259416 | activity change, negative = inhibition, % (test concentration not listed) | 69,000 compounds, 3.8% hits; in the data active means activity change below about -70%, passing the limit was not always enough;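 further: host cells are HeLa cells infected with Toxoplasma gondii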
Starred values were filed as active, the others as inactive; i = inactive.

SMILES	Tg IFNy HTS
C[C@@H]1CN([C@@H](C)CO)C(=O)c2cc(NC(=O)Nc3ccc4c(c3)OCO4)ccc2O[C@@H](C)CCCCO[C@H]1CN(C)S(=O)(=O)c1ccccc1	106
Cc1ccc(C)c(NC(=O)c2ccc(Nc3nnc(C)c4ccccc34)cc2)c1	-88*
O=C(CCO)N1CC2CC1C[C@@H]2Oc1cccnc1 (some centres undefined)	28
CC(C)c1ccc(NC(=O)CN2CCC3(CC2)N=C(c2ccccc2)C(=O)N3)cc1	-19
COCCN1C2(CCN(Cc3ccncc3)C2)c2ccccc2S1(=O)=O (centres undefined)	-43
COc1ccc(C2(CNCc3cc(-c4ccc(Cl)cc4)c[nH]c3=O)CCOCC2)cc1	311
Cc1cccnc1CC(C)N(C)C(=O)c1cc(-c2ccccc2)on1 (centres undefined)	15
C[C@@H]1CN([C@@H](C)CO)S(=O)(=O)c2ccc(-c3ccncc3)cc2O[C@H]1CN(C)S(C)(=O)=O	72
O=C(O)CCCCCNS(=O)(=O)/C=C/c1ccccc1	0
CCCC(=O)N1CCc2c([nH]c3ccccc23)C1c1cccc(OCC)c1 (centres undefined)	497
COc1ccc(Cl)cc1C(=O)NCCc1csc(-c2ccc(F)cc2)n1	-84*
C[C@H](CO)N1C[C@H](C)[C@H](CN(C)S(=O)(=O)c2cccc(F)c2)Oc2ncc(C#CC3(O)CCCC3)cc2C1=O	60
O=C(N[C@@H]1CCO[C@]2(CCN(Cc3ccc(F)cc3)C2)C1)c1ccco1	-24
COc1ccc(-c2cccc(C(C)N(C)C)c2)cc1CO (centres undefined)	3
COCCN1CC[C@@H](O)[C@@H]1Cc1ccccc1	59
Fc1ccc(-c2ccc(C3[C@@H]4CN(Cc5ccccc5)C[C@H]3N4)cc2)cc1 (some centres undefined)	-33
C[C@@H]1CC[C@]2(C(=O)O)CC[C@]3(C)C(=CCC4[C@@]5(C)CC[C@H](O)C(C)(C)C5CC[C@]43C)C2[C@H]1C (some centres undefined)	10
COc1cc(NC(=O)c2cncc(Br)c2)c(OC)cc1Cl	4
O=C(COc1ccccc1)N1CCC2(CC1)Nc1ccccc1-n1cccc12	-6
O=C(NCC1CCCO1)c1csc(-c2ccc(N3CCCC3)nc2)n1 (centres undefined)	-113*
N[C@@H]1CCCN(Cc2ccncc2)[C@H]1c1ccccc1F	0
COC(=O)c1c(NCC(C)C)c2cc(F)ccc2[nH]c1=O	-30
CCOc1ccccc1CNC(=O)c1nc(Nc2ccc(F)cc2)c2ccccc2n1	-33
Fc1cnc(N2CCc3ncnc(C4CC4)c3CC2)nc1	-42
CCOC(=O)c1nn(CCc2ccccc2)c2c1CN(C(=O)c1csc(SC)n1)CC2	-20
SMILES	Tg IFNy HTS
CCc1oc2c(-n3cnnc3)cccc2c1C	-10
Cn1sc(=O)c2cc(S(=O)(=O)NCCc3ccncc3)ccc21	14
Nc1cccc(-c2nc3ccccc3[nH]2)c1	52
O=C(C1CCC1)N1CCN(C2CCCC2)CC(Cc2ccccn2)C1 (centres undefined)	34
COc1ccc(CNC(=O)C2CCCN(Cc3nc(-c4cccc(C)c4)oc3C)C2)cc1 (centres undefined)	-83*
COc1ccccc1NC(=O)C1C2C=CC(C2)C1C(=O)O (centres undefined)	11
COCC(=O)N1C[C@@H]2OCCN(c3ccc(C)nn3)[C@H]2C1	1
CCOC(=O)Cc1ccc(NC(=O)N2CCC3(CC2)Nc2ccccc2-n2cccc23)cc1	266
Cc1ccc2c(c1)C1(CCNCC1)CC2OCC1CC1 (centres undefined)	-18
Cc1nc2ccccc2n1CC(=O)NC(c1ccccc1)c1cccs1 (centres undefined)	20
COc1ccc(C(C)=O)cc1CSc1nc2ccc(C(F)(F)F)cc2[nH]1	-52
Cc1ccc(/C=C/C(=O)N2CCCC(c3nc(CCNC(=O)C4CC4)cs3)C2)cc1 (centres undefined)	-67
CCOC(=O)COc1nc2ccc(Cl)cc2c(-c2ccccc2)c1C(C)=O	-23
CCOc1ccc(CNC(=O)c2nc(Nc3cccc(C)c3)c3ccccc3n2)cc1	-94*
Cc1nc(-c2ccc(Cl)cc2)sc1CCNC(=O)C(=O)Nc1ccc2c(c1)OCO2	-90*
COc1ccc(COc2ccc(Cc3cnc(N)nc3N)cc2OC)cc1	-77*
Cn1cnc([N+](=O)[O-])c1Sc1ncnc2nc[nH]c12	-86*
CNC(=O)[C@H]1C[C@@H]2CN(C(=O)NCCc3ccccc3)C[C@H]1O2	-2
O=C(NC(=S)Nc1cccnc1)c1ccccc1	-11
O=C(NC1CCc2[nH]c(=O)ccc2C1)c1ccnnc1 (centres undefined)	-39
CCc1nc(N)nc(N)c1-c1ccc(Cl)cc1	-95*
CCc1cn[nH]c1C1CCN(C(=O)C(O)c2ccccc2Cl)CC1 (centres undefined)	-45
Cc1oncc1C(=O)N1CC[C@@H](O)[C@@H]1Cc1ccccc1	-20
O=C1OCCCN1CCNc1nccc(N2CCC(O)CC2)n1	-8
Cc1ccc(NC(=O)CC(=O)NCCCn2ccnc2)cc1Cl	8
SMILES	Tg IFNy HTS
C#C[C@]1(O)CCC2C3CCc4cc(OC)ccc4C3CC[C@@]21C (some centres undefined)	5
C=CCn1c(=S)sc2c(C(C#N)C#N)ncnc21	-102*
CCCc1cncnc1N1CCCC(N2CCN(c3ccccc3OC)CC2)C1 (centres undefined)	16
Cc1oc(-c2cccc(Br)c2)nc1CSc1nc2c(=O)[nH]cnc2n1-c1ccccc1	15
Cc1ccc2c(c1)c(CNC(C)CCn1cccn1)nn2C (centres undefined)	-7
O=C(O)/C=C/c1ccc(O)c(O)c1	7
C[C@@H](Oc1cc(-c2cnn(C3CCNCC3)c2)cnc1N)c1c(Cl)ccc(F)c1Cl	-78*
Cc1nnc2n1CC(c1cccc(C(=O)Nc3ncc(Cc4ccccc4F)s3)c1)CC2 (centres undefined)	-48
CNC(=O)[C@H]1C[C@H]2CCN(Cc3csc(C)n3)C[C@H]2O1	-2
COCCN1C(=O)CC2C1CCN2Cc1ccccc1 (centres undefined)	-23
COc1ccc(F)cc1S(=O)(=O)NCCc1csc(-c2cccc(F)c2)n1	50
CN1C(=O)CCC12CCC(NS(=O)(=O)c1cn(C)cn1)CC2 (centres undefined)	13
Cc1ccc(CN2CCc3nc(N4CCOCC4)nc(NC(C)C)c3C2)s1	-98*
Cc1cccnc1CN1CCN(Cc2sccc2C)CC1	-3
CCCc1ncncc1C(=O)N1CCC2(CCCO2)CC1	-36
CCSCC(C)NCc1csc(-c2cnccn2)n1 (centres undefined)	1
CC(=O)N1CCN(c2ccc(NC(=O)COc3cccc(C)c3C)cc2Cl)CC1	-15
CC(C)n1cnc2c1C(C(=O)C1CCC(N(C)C)C1)N(Cc1ccccc1)CC2 (centres undefined)	2
COc1ccc2c(c1)c(C1=C(c3c[nH]c4ccccc34)C(=O)NC1=O)cn2CCCN(C)C	-52
Cc1ccsc1[C@@H]1CCN(C(=O)c2ccccc2-c2nn[nH]n2)C[C@H]1O	5
O=C(O)C1(Cc2ccc(-c3ccccc3)cc2)CCNC1 (centres undefined)	32
Cc1cccc(C)c1NC(=O)C(=O)NCCc1csc(-c2ccc(F)cc2)n1	-78*
COc1ccccc1C1=NOC(C)(C(=O)Nc2ncc(-c3ccc(F)cc3)n2C)C1 (centres undefined)	-3
C=C1CC[C@H](O)C/C1=C/C=C1\CCC[C@]2(C)[C@@H]([C@H](C)CCCC(C)C)CC[C@@H]12	-75*
